Data as given in PubChem BioAssay AID1032 (The Scripps Research Institute Molecular Screening Center, 2008).
The whole screen tested about 200,000 compounds, of which about 670 (0.34%) were called active. Rule as the data show it: active = activation above about 22%; inactive = the rest. The sample as a whole holds a higher share of actives than the screen did.

The compounds below were run against Peroxisome proliferator-activated receptor gamma (Homo sapiens) (UniProt P37231) (assay: agonists of PPARg-SRC-2 recruitment, primary screen, biochemical, HTS (AID 1032;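 also: 0% = vehicle and 100% = reference agonist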)). Conditions: PPARgamma LBD-SRC-2 recruitment, at 8 µM, hits give high values.
Peroxisome proliferator-activated receptor gamma (Homo sapiens), sequence (P37231 whole entry, looked up, the tested form may be a part): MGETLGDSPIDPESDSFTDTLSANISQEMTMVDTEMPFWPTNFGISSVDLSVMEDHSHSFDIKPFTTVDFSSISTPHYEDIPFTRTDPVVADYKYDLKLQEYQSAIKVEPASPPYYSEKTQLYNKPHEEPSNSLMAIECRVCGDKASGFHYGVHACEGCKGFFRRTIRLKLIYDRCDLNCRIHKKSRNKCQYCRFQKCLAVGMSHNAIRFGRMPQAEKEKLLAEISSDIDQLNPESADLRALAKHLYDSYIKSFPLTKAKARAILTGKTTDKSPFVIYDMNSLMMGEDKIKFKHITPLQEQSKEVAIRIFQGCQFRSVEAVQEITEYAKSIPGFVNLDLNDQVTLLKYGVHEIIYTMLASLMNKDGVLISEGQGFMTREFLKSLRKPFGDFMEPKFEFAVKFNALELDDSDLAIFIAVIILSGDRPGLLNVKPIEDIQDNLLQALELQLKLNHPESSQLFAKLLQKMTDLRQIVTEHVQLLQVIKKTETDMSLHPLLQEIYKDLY

activation, active:
COC(=O)c1[nH]c2ccc(Br)cc2c1NC(=O)Oc1ccccc1 30%
c1ccc(CSc2ncnc3c2sc2nc(N4CCOCC4)c4c(c23)CCCC4)cc1 96%
Fc1ccc(COc2cccc(-c3n[nH]c(=S)o3)c2)cc1 44.9%
CSc1c(SCc2ccccc2)cnn(Cc2ccccc2)c1=O 28%

activation, inactive:
COc1ccc2c(Cl)c(C(=O)NCc3ccco3)sc2c1 4.82%
COc1ccc(/C(O)=C2\C(=O)C(=O)N(Cc3ccco3)C2c2ccc(OC)cc2OC)cc1 (stereo not given) 3.94%
CCOC(=O)N1CCN(C(=O)CSc2nc(C)nc3c2c(=O)n(C)c(=O)n3C)CC1 -8.15%
CC1CCN(C(=S)NC2CC3CCC2C3)CC1 (stereo not given) -1.7%
CCCCOC(=O)c1ccc(NC(c2ccc(C)cc2)P(=O)(OC)OC)cc1 (stereo not given) 7.71%
COc1ccc(CC(=O)N2N=C(C)CC2(O)C(F)(F)F)cc1 (stereo not given) 4.95%
COc1cc(C2C(C(=O)c3ccc(C)o3)=C(O)C(=O)N2CCc2ccccc2)ccc1O (stereo not given) 0.21%
CC(=O)NC(Cc1ccc(F)c(F)c1)C(=O)NC1CCN(C(=O)c2ccc(C)cc2)CC1 (stereo not given) -0.89%
Cc1ccc(-c2csc(SCC(=O)Nc3cc(C)on3)n2)cc1 -2.51%
CCOC(=O)c1ccc(NC(=S)N2CCCC2)cc1 -1%
COc1cc(C(=S)N2CCOCC2)ccc1O 5.98%
COc1cc(C2C(C(=O)c3ccc(C)o3)=C(O)C(=O)N2Cc2cccnc2)ccc1O (stereo not given) -1.47%
COc1ccc(NC(=S)NC2CCS(=O)(=O)C2)cc1 (stereo not given) 6.88%
COCCN(C(=O)CCC(=O)Nc1nccs1)C(C(=O)NC(C)(C)C)c1ccc(Cl)cc1 (stereo not given) 5.4%
c1ccc(COc2nsnc2N2CCOCC2)cc1 7.85%
Cc1cc(C)nc(NC(=O)c2cccc([N+](=O)[O-])c2)c1 -5.12%
COc1ccc(N(CC(=O)NC2CCCC2)C(=O)CS(=O)CC(=O)Nc2ccc3c(c2)OCO3)cc1 (stereo not given) -7.54%
O=C(CS(=O)(=O)c1ccccc1)Nc1ccc(S(=O)(=O)Nc2ccccn2)cc1 -6.08%
CSc1ccccc1C(=O)NCc1ccccc1 -5.42%
O=C(c1nnc(-c2ccc(Cl)cc2)o1)C1CCCC1 5.05%
O=C(NNc1ccccc1Cl)C(O)(c1cccc(C(F)(F)F)c1)c1cccc(C(F)(F)F)c1 17.2%
